Activity (Tm shift, normalised) data for 46 molecules are collected here from PubChem BioAssay AID651658 (Broad Institute, 2012).

The whole screen tested about 340,000 compounds, of which about 5,100 (1.5%) were called active. The full list was thinned out, with actives kept by preference. A number with no mark means an inactive call.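 The calls were made as follows: active = mean Tm shift, scaled 0 neutral to 100 positive control, at about 1.3% or above, every replicate too (limit read from the data); inconclusive = no clear call, values can overlap the other calls; inactive = the rest.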

Fibroblast growth factor 22 (Homo sapiens), sequence (Q9HCT0 whole entry, looked up): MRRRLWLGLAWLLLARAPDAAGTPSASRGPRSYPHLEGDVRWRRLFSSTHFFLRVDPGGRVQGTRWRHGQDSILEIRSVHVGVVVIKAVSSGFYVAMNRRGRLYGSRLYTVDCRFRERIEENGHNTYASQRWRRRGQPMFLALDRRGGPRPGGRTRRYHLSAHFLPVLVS

The assay has as its target Fibroblast growth factor 22 (Homo sapiens) (UniProt Q9HCT0). The experiment in a line: FGF22 ligand-induced thermal stabilization – biophysical, thermal shift, single point, FGF22 synaptogenesis inhibitor project, primary screen (AID 651658). The settings on record: recombinant FGF22 thermal shift, SYPRO orange fluorescence; at 9.99 µM; active compounds read high; percent of sucrose octasulfate shift, DMSO zero.
Turning to `CN(C)CC(=O)N1[C@H](CO)[C@@H](c2ccc(-c3cccc(C(=O)N(C)C)c3)cc2)[C@@H]1C#N`, the activity (Tm shift, normalised) was 0.074%.

For the molecule `Cc1noc(C)c1NC(=O)N[C@H]1C=C[C@@H](CC(=O)Nc2ccccc2)O[C@H]1CO`, the activity (Tm shift, normalised) was -0.156%.

In the case of `O=C(Nc1ccccc1)Nc1nc2ccccc2s1`, the activity (Tm shift, normalised) is 43.2% (active).

For `C[C@H](CO)N1C[C@H](C)[C@H](CN(C)Cc2ccncc2)Oc2ncc(C#CCC3CCCCC3)cc2C1=O`, the activity (Tm shift, normalised) is -0.367%.

Take `COCCNC(=O)C[C@H]1C=C[C@@H](NS(=O)(=O)c2ccc(C)cc2)[C@@H](CO)O1`: the activity (Tm shift, normalised) is -0.463%.

Turning to `CC(=O)NC[C@@H]1[C@@H](c2ccccc2)[C@@H](CO)N1C(=O)Cc1cccnc1`, the activity (Tm shift, normalised) is 1.29% (active).

With `CCN(CC)S(=O)(=O)c1ccc(Cl)c(C(=O)NC(C)C(c2cccs2)N2CCCC2)c1` (stereo unspecified), the activity (Tm shift, normalised) is 43.4% (active).

Regarding `Cc1ccnc(NC(=O)CCNS(=O)(=O)c2ccc(C)c(C)c2)c1`, the activity (Tm shift, normalised) was -0.078%.

With `O=S(=O)(Oc1ccccc1C(=S)N1CCOCC1)c1ccc(Cl)cc1`, the activity (Tm shift, normalised) is 0%.

`CCC1([N+](=O)[O-])COC(c2ccc(C)cc2)OC1` (stereo unspecified): the activity (Tm shift, normalised) was 43.3% (active).

For `Cc1cc(C)cc(OCC(=O)NC(C)c2ccccc2)c1` (stereo unspecified), the activity (Tm shift, normalised) is 0.179%.

Consider `CC(=O)Nc1ccccc1-c1cn(CC(=O)N2CCOCC2)nn1`, for which the activity (Tm shift, normalised) was -0.164%.

On to `CC(C)N1C(=O)[C@@]2(Cc3ccccc31)c1ccccc1C(=O)N(C1CCCCC1)[C@H]2c1ccc(CO)cc1`, for which the activity (Tm shift, normalised) was -0.066%.

As to `O=C(C[C@@H]1CC[C@@H]2[C@H](COC[C@H](O)CN2S(=O)(=O)c2ccc(Oc3ccccc3)cc2)O1)NCCN1CCCCC1`, the activity (Tm shift, normalised) was 0.107%.

Take `COc1cccc(NC(=O)c2nn(-c3ccc(OC)cc3OC)c(=O)c3ccccc23)c1`: the activity (Tm shift, normalised) is 43.4% (active).

As for `CCCC(=O)Nc1ccc2c(c1)OC[C@H](C)N(Cc1ccc(F)cc1)C[C@H](C)[C@H](OC)CN(C)C2=O`, the activity (Tm shift, normalised) is -0.11%.

As to `Cc1ccc(S(=O)(=O)N(C)C[C@@H]2Oc3c(NC(=O)c4nc5ccccc5s4)cccc3C(=O)N([C@H](C)CO)C[C@@H]2C)cc1`, the activity (Tm shift, normalised) is -0.725%.

Turning to `CN1C(=O)c2cc(NC(=O)c3ccccc3)ccc2OC[C@H]2O[C@@H](CC(=O)O)CC[C@@H]21`, the activity (Tm shift, normalised) was -0.04%.

As to `Clc1ccc(-c2cccc3nccn23)cc1`, the activity (Tm shift, normalised) was 0.174%.

Turning to `COc1cccc(-c2ccc3c(c2)O[C@H](CN(C)Cc2ccncc2)[C@H](C)CN([C@H](C)CO)S3(=O)=O)c1`, the activity (Tm shift, normalised) was -0.104%.

Consider `CCC(O)CNc1nc(-n2nc(C)cc2C)nc2sc3c(c12)CC(C)(C)OC3` (stereo unspecified), for which the activity (Tm shift, normalised) is -0.058%.

With `CS(=O)(=O)N1[C@H](CO)[C@H](c2ccccc2)C12CN(C(=O)C1CC1)C2`, the activity (Tm shift, normalised) was -0.066%.

Turning to `O=C(CCC1CCCCC1)Nc1cc(C(F)(F)F)ccc1N1CCOCC1`, the activity (Tm shift, normalised) was -0.247%.

Turning to `COc1ccc(C(=O)CSc2nnnn2C)c(OC)c1`, the activity (Tm shift, normalised) was 43% (active).

Turning to `CN1c2ccc(-c3ccc(F)cc3)cc2[C@@H]2[C@@H](CCN2C(=O)c2cccnc2)[C@H]1CO`, the activity (Tm shift, normalised) was -0.025%.

`CC(C)CC#Cc1cnc2c(c1)C(=O)N([C@H](C)CO)C[C@H](C)[C@@H](CN(C)Cc1ccccc1)O2`: the activity (Tm shift, normalised) is 0.063%.

Consider `O=C(COC(=O)CCc1c[nH]c2ccccc12)Nc1cccc(Cl)c1`, for which the activity (Tm shift, normalised) was 0.175%.

In the case of `O=C(C[C@H]1CC[C@H]2[C@@H](COC[C@@H](O)CN2S(=O)(=O)c2cccc(Cl)c2)O1)NC1CCCC1`, the activity (Tm shift, normalised) was -0.093%.

In the case of `O=C(CCN1CCCCC1)N[C@H]1CC[C@H](CCNS(=O)(=O)c2ccc(F)cc2)O[C@@H]1CO`, the activity (Tm shift, normalised) is 0.837%.

As for `C[C@@H]1CN([C@H](C)CO)C(=O)c2cc(NC(=O)c3ccncc3)ccc2O[C@@H]1CN(C)C(=O)Nc1ccc(F)cc1`, the activity (Tm shift, normalised) is -0.074%.

Take `CC=Cc1ccc2n(c1=O)C[C@@H]1[C@@H](CO)[C@H](C(=O)N[C@H](C)c3ccccc3)N(C(=O)c3cnccn3)[C@H]21` (mixture of isomers): the activity (Tm shift, normalised) was -0.323%.

On to `Cc1ccccc1OS(=O)(=O)c1cccc([N+](=O)[O-])c1`, for which the activity (Tm shift, normalised) is 43% (active).

In the case of `CC(C)NC(=S)N1CCN(S(C)(=O)=O)CC1`, the activity (Tm shift, normalised) is -0.113%.

For `CC(C)NC(=O)N(C)C[C@H]1OCCCC[C@@H](C)Oc2ccc(NC(=O)C3CCCCC3)cc2C(=O)N([C@H](C)CO)C[C@H]1C`, the activity (Tm shift, normalised) is -0.185%.

In the case of `CCC(=O)N1[C@@H](CO)[C@@H](c2ccccc2)C12CN(C(=O)Cc1ccccc1)C2`, the activity (Tm shift, normalised) was -0.201%.

Take `CC(OC(=O)CCCc1c[nH]c2ccccc12)C(=O)Nc1ccc(S(N)(=O)=O)cc1` (stereo unspecified): the activity (Tm shift, normalised) was -0.822%.

For the molecule `O=C(Nc1nnc(-c2ccc(F)cc2)s1)c1c(F)cccc1Cl`, the activity (Tm shift, normalised) is 0.279%.

In the case of `Fc1ccc(/C=N/n2c(COc3ccccc3)n[nH]c2=S)cc1`, the activity (Tm shift, normalised) is 0.702%.

Regarding `CCCC(=O)Nc1ccc2c(c1)OC[C@H](C)N(CCC(F)(F)F)C[C@@H](C)[C@H](OC)CN(C)C2=O`, the activity (Tm shift, normalised) is -0.05%.

On to `CCC(=O)N1CC2(C1)[C@H](c1ccc(-c3ccc(C)cc3)cc1)[C@H](CO)N2S(C)(=O)=O`, for which the activity (Tm shift, normalised) is -0.095%.

On to `Cc1ccc(S(=O)(=O)Nc2ccc3c(c2)C(=O)N([C@H](C)CO)C[C@H](C)[C@@H](CN(C)C(=O)NC(C)C)OCCCC[C@@H](C)O3)cc1`, for which the activity (Tm shift, normalised) is 0.879%.

On to `COc1ccc(NC(=O)N(C)C[C@H]2OCCCC[C@H](C)Oc3ccc(NC(=O)c4ccncc4)cc3C(=O)N([C@H](C)CO)C[C@@H]2C)cc1`, for which the activity (Tm shift, normalised) is -0.473%.

Regarding `CC(C)NC(=O)Nc1ccc2c(c1)C(=O)N([C@H](C)CO)C[C@@H](C)[C@@H](CN(C)Cc1ccncc1)O2`, the activity (Tm shift, normalised) was 0.001%.

Take `COc1ccccc1CNC(=O)COc1ccc(C)nc1[N+](=O)[O-]`: the activity (Tm shift, normalised) is 0.224%.

In the case of `C[C@@H]1CN([C@H](C)CO)S(=O)(=O)c2ccc(-c3ccccc3)cc2O[C@@H]1CN(C)C(=O)CC1CC1`, the activity (Tm shift, normalised) was -0.061%.

For `CC1(C)CC(=O)C(C2c3ccccc3S(=O)(=O)c3ccccc32)C(=O)C1`, the activity (Tm shift, normalised) was 42.9% (active).
